Test results: PubChem BioAssay (NCI)
The panel holds about 79,000 compounds, 15% with a hit somewhere; the sample as a whole holds those more often. Rule as the data show it: active = growth inhibition above about 70%; inactive = the rest.

Assays:
[1] = NCI Yeast Anticancer Drug Screen. Data for the rad52 strain (AID 147);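 also: 0% = growth of vehicle-treated control cultures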; conditions: S. cerevisiae rad52 mutant growth inhibition, stronger effect = higher value
In short: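 Growth of repair-deficient yeast cells was compared between compound-treated and vehicle-treated cultures to give percent inhibition.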

[2] = NCI Yeast Anticancer Drug Screen. Data for the wt1 strain (AID 149);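 also: 0% = growth of vehicle-treated wt1 cultures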; conditions: S. cerevisiae wt1 strain (SPY 50644) growth inhibition, stronger effect = higher value
In short: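 Readout: yeast growth inhibition, normalised to vehicle controls, in the wt1 strain exposed to test compounds.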

[3] = NCI Yeast Anticancer Drug Screen. Data for the rad50EPP+ strain (AID 151);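 also: 0% = growth of vehicle-treated control cultures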; conditions: S. cerevisiae rad50 mutant strain, stronger effect = higher value
In short: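 Measured: growth inhibition of rad50EPP+ yeast. Reference: vehicle-treated controls. Screen uses strains with defined genetic alterations in DNA damage repair or cell cycle control.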

[4] = NCI Yeast Anticancer Drug Screen. Data for the mgt1 strain (AID 153); conditions: S. cerevisiae mgt1 mutant growth inhibition, stronger effect = higher value
In short: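 Compounds were applied to mgt1 mutant yeast, and growth was then compared against vehicle-treated control cultures to give percent inhibition.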

[5] = NCI Yeast Anticancer Drug Screen. Data for the rad50 strain (AID 155);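 also: 0% = growth of vehicle-only cultures of the same strain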; conditions: S. cerevisiae rad50 strain growth inhibition, stronger effect = higher value
In short: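 Compounds were tested on a yeast strain with an engineered DNA damage repair alteration; the reported value is growth inhibition normalised to vehicle treatment.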

[6] = NCI Yeast Anticancer Drug Screen. Data for the mec2-1 strain (AID 157); conditions: S. cerevisiae mec2-1 strain, stronger effect = higher value
In short: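 Compounds were applied to mec2-1 yeast cells. Their growth was then compared with that of vehicle-treated cultures to give growth inhibition.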

[7] = NCI Yeast Anticancer Drug Screen. Data for the sgs1 mgt1 strain (AID 161);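 also: 0% = growth of cultures given vehicle only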; conditions: S. cerevisiae sgs1 mgt1 strain, stronger effect = higher value
In short: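 Yeast cells carrying a defined DNA-repair defect were exposed to test compounds. Growth inhibition was measured relative to vehicle-treated controls.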

[8] = NCI Yeast Anticancer Drug Screen. Data for the CLN2oe strain (AID 163);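 also: 0% = growth of vehicle-only control cultures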; conditions: S. cerevisiae CLN2oe strain, stronger effect = higher value
In short: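 Cells of an engineered yeast line with disturbed cell-cycle regulation are treated with compound. Inhibition of growth is then calculated relative to the vehicle-treated reference.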

[9] = NCI Yeast Anticancer Drug Screen. Data for the cln2 rad14 strain (AID 165);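 also: 0% = growth equal to vehicle treated cultures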; conditions: S. cerevisiae cln2 rad14 strain, stronger effect = higher value
In short: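 Strain: cln2 rad14 yeast, altered in cell cycle control and DNA damage repair. Read-out: growth inhibition vs vehicle.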

[10] = NCI Yeast Anticancer Drug Screen. Data for the bub3 strain (AID 167); conditions: S. cerevisiae bub3 mutant strain, stronger effect = higher value
In short: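 Growth of a checkpoint-deficient yeast mutant is measured after compound exposure. Values represent inhibition relative to vehicle.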

[11] = NCI Yeast Anticancer Drug Screen. Data for the wt2 strain (AID 169);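 also: 0% = growth of vehicle-treated yeast cultures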; conditions: S. cerevisiae wt2 strain growth inhibition, stronger effect = higher value
In short: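 Growth of compound-treated yeast is measured and expressed as inhibition relative to vehicle-only controls.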

[12] = NCI Yeast Anticancer Drug Screen. Data for the mlh1 strain (AID 171);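 also: 0% = growth of vehicle-treated control cultures of the same strain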; conditions: S. cerevisiae mlh1 strain growth inhibition, stronger effect = higher value
In short: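 Test agents were incubated with yeast bearing a defined DNA damage repair or cell cycle control alteration; values are growth inhibition normalised to vehicle-treated cultures.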

[13] = NCI Yeast Anticancer Drug Screen. Data for the sgs1 strain (AID 173);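 also: 0% = growth of vehicle-only control cultures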; conditions: S. cerevisiae sgs1 mutant, stronger effect = higher value
In short: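 Strain with an altered DNA repair or cell cycle pathway exposed to compound. Growth then measured. Value = inhibition versus vehicle control.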

[14] = NCI Yeast Anticancer Drug Screen. Data for the mlh1 rad18 strain (AID 175); conditions: S. cerevisiae mlh1 rad18 strain growth inhibition, stronger effect = higher value
In short: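 A repair-deficient yeast strain is exposed to test compound, and growth is scored relative to vehicle-treated controls.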

[15] = NCI Yeast Anticancer Drug Screen. Data for the rad18 strain (AID 177); conditions: S. cerevisiae rad18 mutant growth inhibition, stronger effect = higher value
In short: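 DNA-repair-defective yeast; compound treatment; growth inhibition scored against vehicle.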

[16] = at 5.0 µM (retest, dose inferred, filed as 0.5)
[17] = at 50.0 µM (retest, dose inferred, filed as 5.0)

Measured: growth inhibition

CCOc1ccc(C(=O)CCC(=O)O)c(C)c1
inactive: [1]; at 1.2 µM -1% | [1]; at 3.7 µM 0% | [1]; at 11.0 µM -5% | [1]; at 33.0 µM -1% | [1]; at 100.0 µM 4% | [2]; at 1.2 µM 3% | [2]; at 3.7 µM -1% | [2]; at 11.0 µM 4% | [2]; at 33.0 µM 5% | [2]; at 100.0 µM 17% | [3]; at 1.2 µM -2% | [3]; at 3.7 µM -2% | [3]; at 11.0 µM 0% | [3]; at 33.0 µM -3% | [3]; at 100.0 µM 3% | [4]; at 1.2 µM -4% | [4]; at 3.7 µM -3% | [4]; at 11.0 µM 1% | [4]; at 33.0 µM 2% | [4]; at 100.0 µM 21% | [5]; at 1.2 µM -2% | [5]; at 3.7 µM 4% | [5]; [16] 13% | [5]; at 11.0 µM 1% | [5]; at 33.0 µM 8% | [5]; [17] 14% | [5]; at 100.0 µM 12% | [6]; at 1.2 µM 0% | [6]; at 3.7 µM -7% | [6]; [16] -10% | [6]; at 11.0 µM -16% | [6]; at 33.0 µM 4% | [6]; [17] 13% | [6]; at 100.0 µM 15% | [7]; [16] 9% | [7]; [17] 4% | [8]; at 1.2 µM 0% | [8]; at 3.7 µM -1% | [8]; at 11.0 µM 4% | [8]; at 33.0 µM 12% | [8]; at 100.0 µM 20% | [9]; [16] -12% | [9]; [17] 44% | [10]; at 1.2 µM -9% | [10]; at 3.7 µM -11% | [10]; [16] -17% | [10]; at 11.0 µM -1% | [10]; at 33.0 µM -8% | [10]; [17] 14% | [10]; at 100.0 µM 36% | [11]; at 1.2 µM 1% | [11]; at 3.7 µM 2% | [11]; at 11.0 µM 2% | [11]; at 33.0 µM 6% | [11]; at 100.0 µM 16% | [12]; at 1.2 µM -2% | [12]; at 3.7 µM -6% | [12]; at 11.0 µM -10% | [12]; at 33.0 µM 3% | [12]; at 100.0 µM 12% | [13]; at 1.2 µM 0% | [13]; at 3.7 µM -1% | [13]; at 11.0 µM 1% | [13]; at 33.0 µM 1% | [13]; at 100.0 µM 8% | [14]; [16] 16% | [14]; [17] -1% | [15]; at 1.2 µM -2% | [15]; at 3.7 µM -4% | [15]; at 11.0 µM -6% | [15]; at 33.0 µM -16% | [15]; at 100.0 µM -17%
